Bioassay records deposited in PubChem BioAssay by National Center for Advancing Translational Sciences (NCATS).
This is one part of a sample in which hits are shown more often than they occur.
Pf Dd2 inh – inhibitors of Plasmodium falciparum Dd2 growth | P. falciparum Dd2 growth, SYBR Green, 72 h | Potency, µM (series often up to 28.9 µM), usual class: inhibitors | actives 4.3% (n = 120,000) | AID 1347417; active = well fitted inhibition curve with a large enough effect; also: nearly all actives have a fitted effect of over 65% in size
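Readout: SYBR Green fluorescence, 485 nm excitation, 535 nm emission, after ~16 h lysis at 37C. Before that, Dd2-infected red cells (2.5% hematocrit) grew 72 h with compound, 29 uM top final concentration.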
Numbers stand for hits; [ ] = another dose, or the depositor's remark.

Screening O=C(N1CCN(C/C=C/c2ccccc2)CC1)C12CNCC1CNC2 (configuration not stated) returned Pf Dd2 inh inactive.
C=CCO[C@@H]1CCN2C(=O)[C@@H]3C[C@@H](OCC4CC4)CN3C(=O)[C@@H]2C1 was read as Pf Dd2 inh inactive.
CCN(CC)CCCNC(=O)c1nn(-c2ccc(OC)cc2)c(=O)c2c1c1ccccc1n2C was read as Pf Dd2 inh inactive.
`Cc1cc2oc(=O)c(CC(=O)O)c(C)c2c2occ(-c3ccccc3)c12` gave Pf Dd2 inh inactive.
For CCC(Sc1nc2c(sc3ccccc32)c(=O)n1CCc1ccc(OC)c(OC)c1)C(=O)N(CC)CC (configuration not stated) the results were Pf Dd2 inh 4µM.
Screening COc1ccc(-c2ccc(NS(=O)(=O)c3ccccc3)cc2)nn1 returned Pf Dd2 inh inactive.
CN(Cc1ccc(-c2ccccc2)cc1)Cc1ccc(C(F)(F)F)cc1 was read as Pf Dd2 inh inactive.
For O=c1c2oc3ccccc3c2n(Cc2cccc(Cl)c2)c(=O)n1Cc1ccc2c(c1)OCO2 the results were Pf Dd2 inh 10µM.
`COCCNc1ncnc2c1c(-c1ccccc1)cn2-c1cccc(Cl)c1` gave Pf Dd2 inh inactive.
CCN(CC)CCNC(=O)c1cn(CCOC)c(=O)c2c1c1ccccc1n2C was read as Pf Dd2 inh 10µM.
CCc1ccc(Nc2nc(-c3ccccc3F)no2)cc1 was read as Pf Dd2 inh inactive.
For Cc1ccc(CN(Cc2ccco2)C(=O)COc2ccccc2C)cc1 the results were Pf Dd2 inh inactive.
`CN1C(=O)C2(CCN(C(=O)c3ccccc3)C2)c2ccccc21` (configuration not stated) gave Pf Dd2 inh inactive.
CCN(C(=O)Cn1c(SCC(=O)NCc2ccccc2)nc2ccccc21)c1cccc(C)c1 was read as Pf Dd2 inh inactive.
Screening COCC1CN(C(C)=O)CC12CCN(S(=O)(=O)c1cn(C)cn1)CC2 (configuration not stated) returned Pf Dd2 inh inactive.
`CCCNC(=O)CCSc1nc(-c2ccc3c(c2)OCO3)cc(C(F)(F)F)n1` gave Pf Dd2 inh 5.01µM.
O=C(CN1C(=O)CCSc2ccccc21)Nc1ccccc1F was read as Pf Dd2 inh inactive.
`CCNC(=O)[C@@H]1C[C@H](NC(C)=O)CN1Cc1ccc(OC2CCCC2)cc1` gave Pf Dd2 inh inactive.
`Cc1cccc(O[C@H]2COCCN(Cc3nccn3C)C2)n1` gave Pf Dd2 inh 11.2µM.
Screening c1ccc(-c2nnc3ccc(NCc4cccs4)nn23)nc1 returned Pf Dd2 inh inactive.
CCSc1nn(CC(=O)Nc2ccc(C(=O)OC)cc2)c(N)c1S(=O)(=O)c1ccc(C)cc1 was read as Pf Dd2 inh inactive.
COCCn1c(Cn2c(C)cc(=O)n(C)c2=O)nnc1C1CC(N)C1 (configuration not stated) was read as Pf Dd2 inh inactive.
Screening COC(=O)[C@@H]1Cc2c([nH]c3ccccc23)[C@H]2C[C@@H](NC(C)C)C[C@@H](c3ccc(C)cc3)N21 returned Pf Dd2 inh inactive.
Screening O=C(c1ccc(Cl)cc1)N1CCC2(CC1)C(=O)NCN2Cc1ccccc1 returned Pf Dd2 inh inactive.
Screening CCCNC(=O)N1CCCC(c2nn[nH]n2)C1 (configuration not stated) returned Pf Dd2 inh inactive.
O=C(Cc1ccsc1)N1CCC(n2cc(-c3nc(-c4ccccc4)no3)nn2)C1 (configuration not stated) was read as Pf Dd2 inh inactive.
For COc1ccc(C2(C(=O)N3CCCC(CN4CCCC4)CC3)CC2)cc1 (configuration not stated) the results were Pf Dd2 inh 3.16µM.
Screening CCOc1ccc2oc(=O)cc(CN3CCN(Cc4ccc(C)cc4)CC3)c2c1 returned Pf Dd2 inh inactive.
For O=c1n(-c2ccncc2)nc2n1CCN(Cc1ccc(C(F)(F)F)cc1)C2 the results were Pf Dd2 inh 7.94µM.
Screening Cc1ccc2nc3n(c2c1)[C@@H](CNCc1ccc(C(=O)O)cc1)COC3 returned Pf Dd2 inh inactive.
For COC1C(=O)N(c2cccc(F)c2)C12CCN(Cc1ccc(F)cc1F)CC2 (configuration not stated) the results were Pf Dd2 inh 10µM.
`CCn1nc(C)c(C(=O)N2CCC(=O)N(CC3CC3)C(C(C)C)C2)c1C` (configuration not stated) gave Pf Dd2 inh inactive.
For CCN1C(=O)C(O)(c2c(C)[nH]c3ccccc23)c2ccccc21 (configuration not stated) the results were Pf Dd2 inh inactive.
For CCOC(=O)c1cc(-c2ccccc2)n(CCC(=O)NCCc2ccc(OC)c(OC)c2)c1C the results were Pf Dd2 inh inactive.
Screening FC1(F)C[C@@H](c2nnc(C3CC3)o2)N(C2CCSCC2)C1 returned Pf Dd2 inh inactive.
COCCNC(=O)N1CCCC(c2noc(COC)n2)C1 (configuration not stated) was read as Pf Dd2 inh inactive.
Cc1c(C(=O)Nc2ccccc2Cl)oc2ccc(S(=O)(=O)N3CCCCCC3)cc12 was read as Pf Dd2 inh inactive.
CCOC(=O)c1ccc(Nc2c(-c3ccc(O)c(OC)c3)nc3nc[nH]n23)cc1 was read as Pf Dd2 inh inactive[0.594 µM].
For C[S+](=O)([O-])c1ccc(-c2ccc3ncn(-c4ccc(F)cc4F)c(=O)c3n2)cc1 the results were Pf Dd2 inh inactive.
